# The panel holds about 83,000 compounds, 20% with a hit somewhere; the sample as a whole holds those more often.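 A percent growth of 40 corresponds to 60% growth inhibition; 0 means no net growth; -100 means all cells died. Active threshold: below 10.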 Values without a mark were called inactive. The source made the active and inactive calls.
# Columns and labels:
# Assay in all cases: NCI-60 one-dose screen, 48 h (100 = growth as untreated, 0 = no growth, -100 = all killed)
# Details in all cases: 10 µM unless noted
# HCT-15 colon = test system: HCT-15 colon
# HT29 colon = test system: HT29 colon
# SNB-75 CNS = test system: SNB-75 CNS
# SNB-19 CNS = test system: SNB-19 CNS
# U251 CNS = test system: U251 CNS
# PC-3 prostate = test system: PC-3 prostate
# SK-MEL-5 melanoma = test system: SK-MEL-5 melanoma
# UACC-62 melanoma = test system: UACC-62 melanoma
# LOX IMVI melanoma = test system: LOX IMVI melanoma
# SK-MEL-28 melanoma = test system: SK-MEL-28 melanoma
# SK-MEL-2 melanoma = test system: SK-MEL-2 melanoma
# EKVX NSCLC = test system: EKVX NSCLC
# SN12C renal = test system: SN12C renal
# UO-31 renal = test system: UO-31 renal
# ACHN renal = test system: ACHN renal
# CAKI-1 renal = test system: CAKI-1 renal
# A498 renal = test system: A498 renal
# CCRF-CEM leukemia = test system: CCRF-CEM leukemia
# MOLT-4 leukemia = test system: MOLT-4 leukemia
# TK-10 renal = test system: TK-10 renal
Structure (SMILES),growth (HCT-15 colon),growth (HT29 colon),growth (SNB-75 CNS),growth (SNB-19 CNS),growth (U251 CNS),growth (PC-3 prostate),growth (SK-MEL-5 melanoma),growth (UACC-62 melanoma),growth (LOX IMVI melanoma),growth (SK-MEL-28 melanoma),growth (SK-MEL-2 melanoma),growth (EKVX NSCLC),growth (SN12C renal),growth (UO-31 renal),growth (ACHN renal),growth (CAKI-1 renal),growth (A498 renal),growth (CCRF-CEM leukemia),growth (MOLT-4 leukemia),growth (TK-10 renal)
CSc1nc2nc3c(c(-c4ccc(C)cc4)c2c(=O)[nH]1)CN(C)C/C3=C\c1ccc(C)cc1,116%,103%,93%,97.3%,91.2%,98.5%,77.1%,93.8%,90%,111%,112%,83.5%,102%,86.1%,94.9%,93.7%,85.6%,85.2%,87.2%,
c1ccc2nc(N/N=C3\CCCCC3C3CCCCC3)ccc2c1 (stereo unspecified),33.5%,26.6%,70.2%,76%,41.6%,14%,39.7%,50.8%,23.4%,62.6%,34.6%,33.5%,59.4%,60.9%,44.5%,43.4%,,,6.97% (active),72.8%
CC[C@@H](c1ccc(O)c(O)c1)[C@@H](CC)c1ccc(O)c(O)c1,58.1%,95.4%,82.4%,97.7%,89.9%,75.5%,91.4%,64.5%,61%,87.1%,93.6%,117%,99.8%,-1.68% (active),9.03% (active),6.55% (active),,7.86% (active),59.9%,97%
CNNc1ncnc2c1cnn2-c1ccc(S(N)(=O)=O)cc1,103%,95.2%,104%,105%,98.5%,81.4%,91.2%,100%,97.5%,109%,98.3%,106%,105%,94.3%,93%,,112%,81.6%,86.6%,102%
CC(C)CC1NC(=O)C(CCCN)NC(=O)C(C(C)C)NC(=O)C2CCCN2C(=O)C(Cc2ccccc2)NC(=O)C(CC(C)C)NC(=O)C(CCCN)NC(=O)C(C(C)C)NC(=O)C2CCCN2C(=O)C(Cc2ccccc2)NC1=O (stereo unspecified),7.83% (active),-51.7% (active),-81.5% (active),-83% (active),-94.4% (active),-49.2% (active),-98.3% (active),-75.3% (active),-86.7% (active),-72.1% (active),-94% (active),-87.3% (active),-82.2% (active),-20% (active),-19.8% (active),-14.8% (active),-70.1% (active),-59.3% (active),-51.3% (active),
COc1cc(/C=C2\CN(C)CC3=C2Nc2nc(SC)[nH]c(=O)c2C3c2cc(OC)c(OC)c(OC)c2)cc(OC)c1OC (stereo unspecified),36.6%,15%,27.8%,66.8%,20.6%,68%,58.2%,30%,3.87% (active),44.9%,71.8%,83.7%,24.2%,52.4%,39.2%,14.5%,95.9%,-0.341% (active),0.96% (active),
CC12CCC3C(=CCc4cc(O)ccc43)C1CCC2=O (stereo unspecified),96.1%,94.5%,104%,103%,98.7%,88.9%,97.5%,88.9%,102%,103%,119%,72.3%,97.5%,76%,93.1%,92.6%,102%,95.5%,85.4%,
Nc1ccn(C2O[C@H](CO)[C@@H](O)[C@@H]2O)c(=O)n1 (stereo partly specified),59.5%,42.7%,78.6%,47.9%,40%,63.9%,45.1%,22.1%,19.1%,68.5%,88.3%,91.8%,37.1%,1.02% (active),0.769% (active),12.4%,66.8%,6.02% (active),13.6%,
COc1ccc2nc(-c3ccc(Cl)cc3)cc(-c3nnc(SCC(=O)Nc4ccc(C(C)=O)cc4)n3-c3ccccc3)c2c1,101%,78.6%,81%,105%,101%,87.3%,103%,97.7%,105%,107%,91.5%,101%,114%,84.4%,108%,,100%,,83%,
Cn1cc(NC(=O)Nc2cc(C(=O)O)n(C)c2)cc1C(=O)O,113%,107%,103%,118%,100%,-76.4% (active),93.6%,90%,98.1%,121%,97.8%,114%,89.6%,,104%,99.3%,109%,103%,85.9%,107%
N#CSCC1CC(O)(c2ccccc2)C(c2ccccc2)C(c2ccc(Cl)cc2)O1 (stereo unspecified),-64.6% (active),1.18% (active),37.5%,36.6%,-31.1% (active),-6.02% (active),-87.4% (active),-90.5% (active),-97.4% (active),-84% (active),-42.7% (active),-40% (active),-91.9% (active),-93.1% (active),-71.6% (active),-67.1% (active),6.8% (active),10.2%,-10% (active),
N#Cc1c(-c2ccc(F)cc2)n2c(nc1=O)SC(=O)C2=O,106%,105%,83.8%,103%,92.2%,92.1%,96.5%,80.2%,87.3%,102%,92%,91.3%,91.1%,110%,90.3%,86.4%,70%,85.4%,90.5%,
c1ccc2nc(Cn3c[n+](Cc4ccc5ccccc5n4)c4ccccc43)ccc2c1,98.7%,15.5%,41.4%,30.5%,34%,14.6%,-83.9% (active),-16.4% (active),25.8%,39.4%,28.9%,74.7%,22.7%,79.5%,103%,,51.1%,34.9%,31.9%,
COc1ccc2c(c1)sc1nc(-c3ccc(Br)cc3)cn12,110%,108%,112%,115%,99.5%,101%,76.4%,86.2%,99.1%,112%,106%,113%,104%,,110%,96.4%,84.4%,109%,104%,133%
CCN(CC)CCNCC(=O)Oc1ccc(/C=C/C(=O)CC(=O)/C=C/c2ccc(OC(=O)CNCCN(CC)CC)c(OC)c2)cc1OC,14.4%,-80.7% (active),-8.49% (active),22%,13.4%,14.4%,-13.7% (active),15.4%,-66.5% (active),14.5%,10.7%,5.1% (active),4.14% (active),,16.8%,22%,51%,-30.5% (active),0.439% (active),50.3%

# From PubChem BioAssay (NCI)
